# Data reported in PubChem BioAssay.
# Active and inactive are the calls of the source.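 The calls were made as follows: active = inhibition above 20% together with a positive visual image hit; inconclusive = visual image hit but inhibition not above 20%; inactive = no visual image hit.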
# Experiment: inhibitors of TNFa-induced NFkB p65 translocation, primary screen, imaging, HUVEC, MLSMR starter and 10KST1 sets (AID 438);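 also: compound added about 3h40 before a 20 min TNFalpha stimulation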;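 as to inhibition: signal is the nuclear over cytoplasmic p65 intensity ratio per well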
# Settings: HUVEC TNFa-induced p65 nuclear translocation; cell count: measured here: nuclei count (cytotoxicity indicator), at 2.08 µM; inhibition: at 2 µM, stronger effect = higher value, 0% TNFa-plus-vehicle, 100% no-TNFa wells
Structure (SMILES),inhibition,cell count
COc1ccc(-c2nc3c(c(SCC(=O)N4CCOCC4)n2)COC(C)(C)C3)cc1,23.4% (active),510
CCN(CC)C(=O)c1ccc(CS(=O)(=O)c2ccc(OC)cc2)o1,-2% (inactive),560
CC(C)CCNC(=O)NC(=O)COc1ccccc1C#N,-23.5% (inactive),381
CCOC(=O)N1CCN(S(=O)(=O)c2ccc(F)c(C(=O)Nc3cc(C)cc(C)c3)c2)CC1,-19.7% (inactive),578
Cc1nnc(SCC(=O)Nc2c(Cl)cccc2Cl)[nH]c1=O,1.1% (inactive),598
CCCCN(CCCC)CCn1cnc2c([nH]c3ccc(OC)cc32)c1=O,-7.1% (inactive),569
CC(=O)c1ccc(OCC(O)CN2CC(C)OC(C)C2)cc1 (stereo not given),8.6% (inactive),310
CCOc1ccc(-c2nc(C#N)c(NCc3ccc4c(c3)OCO4)o2)cc1,1.8% (inactive),801
Cc1cc(N=Cc2cc(Br)ccc2O)no1,-6.7% (inactive),330
CCCCN1C(=O)C2C(C(=O)Nc3cccc(OC)c3)C3C=CC2(O3)C1C(=O)NC1CCCCC1C (stereo not given),3.1% (inactive),423
CN(C)S(=O)(=O)c1ccc2c(c1)c(=O)c(C(=O)NCCCN1CCCCCC1)cn2C,-2.8% (inactive),707
COc1ccc(C(=O)N2CCN(c3nc4cc(C)ccc4cc3C#N)CC2)c(OC)c1,7.6% (inactive),383
COc1cc(C(=O)OC(C)CN2CCCC2)cc(OC)c1OC (stereo not given),2.9% (inactive),286
Cc1ccnc2c(N3C(=O)C4C5C=CC(C5)C4(C)C3=O)cccc12 (stereo not given),-6.5% (inactive),630
COc1ccc(OC)c(NC(=O)CSc2nnc(Cc3cccn3C)n2-c2ccc(F)cc2)c1,-3.4% (inactive),671
COc1ccc(C2=NO[C@@H]3C(=O)N(c4cccc(C)c4C)C(=O)[C@H]23)cc1OC,-12.3% (inactive),599
CN(C)c1nc(SCCOC(=O)c2ccccc2)nc(N(C)C)n1,-4.7% (inactive),775
CCN(CC)c1ccc(-c2c(C#N)c(N)nc(OC)c2C#N)cc1,-3.8% (inactive),426
COc1ccc(CN(CC(=O)NCC2CCCO2)C(=O)CNS(=O)(=O)c2ccc(C)cc2)cc1 (stereo not given),-20.2% (inactive),589
COC(=O)c1sccc1NC(=O)c1csc(C)c1,-5.4% (inactive),406

Structure (SMILES),inhibition,cell count
Cc1ccc(C(=O)CC2(O)C(=O)N(C)c3ccc(Br)cc32)c(C)c1 (stereo not given),-5% (inactive),614
CC(=O)Nc1c(-c2ccc(F)cc2)nc2ccccn12,-4.7% (inactive),516
CCCc1cc(=O)[nH]c(/N=C(\N)Nc2ccccc2)n1,3.6% (inactive),826
O=C(CN1CCCC1)Nc1ccc(NC(=O)Nc2ccccc2)cc1,-5.7% (inactive),433
Cc1ccc(CN2C(=O)CCC2C(=O)NC2CCCC2)cc1 (stereo not given),1.3% (inactive),382
CSCSC1=C(C#N)C(c2ccc(Cl)cc2)C(C(C)=O)=C(C)N1 (stereo not given),-1% (inactive),324
COc1ccc(OC)c(S(=O)(=O)N2c3ccccc3CC2C)c1 (stereo not given),-6.3% (inactive),609
CC(=O)Nc1ccc(OCC(O)Cn2nc(C)nc2C)cc1 (stereo not given),1.5% (inactive),357
CC(C)C1C2=C(CC(C)(C)CC2=O)ON1c1ccccc1 (stereo not given),0.5% (inactive),444
O=C(CN1C(=O)C2C3C=CC(C3)C2C1=O)NCc1ccc2c(c1)OCO2 (stereo not given),7.5% (inactive),421
COc1ccc(C(=O)Nc2ccc(S(=O)(=O)Nc3onc(C)c3C)cc2)cc1,3.7% (inactive),501
Cc1nnc(SCc2ccccc2)n1N,2.9% (inactive),465
O=C(c1ncn[nH]1)N1CCN(c2nc(-c3ccccc3)cs2)CC1,2.5% (inactive),397
Cc1cc(C)nc(SC2=CS(=O)(=O)c3ccccc32)n1,4.2% (inactive),409
CC(=O)OC1c2ccccc2C(=O)N1c1ccccc1C (stereo not given),9% (inactive),590
CCCCn1c(=O)[nH]c(=O)c2c1nc(COc1ccc(C#N)cc1)n2CCC,3.4% (inactive),337
Cc1ccccc1CSc1nnc(C)c(=O)[nH]1,1.1% (inactive),600
Cc1nc2cc(C(=O)O)ccc2n1-c1ccc(F)cc1F,-1.5% (inactive),672
CC(C)[C@H](NC(=O)NC1CCCC1)C(=O)O,2.5% (inactive),252
Cc1ccccc1N1OC2C(=O)N(c3ccc(F)cc3)C(=O)C2C1c1ccccn1 (stereo not given),-3.5% (inactive),680
